From PubChem
Most compounds without a hit are left out; they make up all but 8.3% or so of the library.
RORgamma inh – blocks mouse ROR gamma transcriptional activity; 5.4% of 310,000 active; Drosophila S2 Gal4-RORgamma UAS-luciferase reporter, 20 h; Potency, µM (top dose mostly 53.6 µM), for inactives: at the top dose activity change, negative = inhibition, usual class: inhibitors; P51450; further: potency means the concentration at half of the fitted maximal effect; on the % scale 0 is the no-effect control and ±100 the full control effect; nearly all actives have a fitted effect of over 60% in size
Target sequence (P51450 whole entry, looked up, the tested form may be a part): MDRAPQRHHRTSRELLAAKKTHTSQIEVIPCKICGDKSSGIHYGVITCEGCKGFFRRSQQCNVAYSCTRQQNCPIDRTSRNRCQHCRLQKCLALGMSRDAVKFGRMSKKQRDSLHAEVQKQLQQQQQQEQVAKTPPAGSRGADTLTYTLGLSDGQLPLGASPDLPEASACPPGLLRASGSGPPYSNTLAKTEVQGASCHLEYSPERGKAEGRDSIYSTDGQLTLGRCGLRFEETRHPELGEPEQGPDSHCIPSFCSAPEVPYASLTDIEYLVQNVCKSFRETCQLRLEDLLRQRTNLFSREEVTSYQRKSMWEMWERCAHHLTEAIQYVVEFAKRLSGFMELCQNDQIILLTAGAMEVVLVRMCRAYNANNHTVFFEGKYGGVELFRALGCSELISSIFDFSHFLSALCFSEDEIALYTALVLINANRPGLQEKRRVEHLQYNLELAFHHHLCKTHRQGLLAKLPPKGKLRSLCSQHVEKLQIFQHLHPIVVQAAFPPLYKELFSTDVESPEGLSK
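Read-out: Photinus luciferase luminescence; inhibitors lower reporter signal. Insect Schneider cells with Gal4-ROR gamma fusion under metallothionein promoter, UAS reporter; 700 uM final copper sulfate induction, 20 hr, ambient temperature.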
SW480 rereplic – DNA re-replication induction in SW480 cells; 1.8% of 340,000 active; SW480 DNA re-replication, Hoechst DNA content imaging, 48 h; Potency, µM (doses to about 46.1 µM), for inactives: at the highest dose re-replication activation, hits mostly activators; further: potency means the concentration at half of the fitted maximal effect; % of control where 0% means no effect; nearly all actives have a fitted effect of over 55% in size
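SW480 cells exposed to compounds for 48 hr at 37 C, 5% CO2, then Hoechst-stained 40 min. Nuclear DNA content imaged by fluorescence scanning (405 nm excitation, 500-530 nm emission); re-replication scored as increased high-intensity nuclei.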
Giardia kill – Giardia lamblia killing | 0.15% of 340,000 active | activity change, % at 7.66 µM, hits read low | Giardia lamblia trophozoite viability; in the data active means activity change below about -80%; inconclusive means between about -30% and that limit;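 further: parasites exposed to compound for two days anaerobically before the ATP read; on the % scale 0 is the no-effect control and ±100 the full control effect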
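Killing of trophozoites was scored by loss of ATP luminescence after a 48 hrs anaerobic exposure to compounds at 37 deg C, using 100 cells per well.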
Chronic BCR inh – inhibitors of chronic active B-cell receptor signaling; Potency, µM (titrated, usually from 46.1 µM), for the others: top-dose activity change, negative = inhibition, most hits filed as inhibitors; 0.05% of 340,000 active; ABC-DLBCL IkBa-CBG/CBR reporter, luminescence ratio, 4 h; active means well fitted inhibition curve with a large enough effect in the signal ratio, with a control signal flat, not every such curve was filed as active; inconclusive means small, poorly fitted or top-dose-only effect, or effect the other way, or a change in a side signal; the % refers to the signal ratio;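 further: potency means the concentration at half of the fitted maximal effect; plate controls were basal doxycycline-induced cells for no effect and cells given 10 µM MG132 for full effect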
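Concentration-response series (up to 46 uM) were applied to TMD8 dual-reporter cells for 4 h at 37C with doxycycline. Green/red ratio, after filter-overlap correction, defined %Activity; red signal alone was normalised to basal cells and zero luminescence.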
MCF10A rerep – inducers of DNA re-replication in MCF 10A breast cells. MCF 10A DNA re-replication, Hoechst nuclear intensity, 48 h. Potency, µM (titrated, usually from 46.1 µM), inactives show at the highest dose activity, positive = re-replication, usual class: activators. 2.9% of 350,000 active. AID 624296; further: potency means the concentration at half of the fitted maximal effect; % of control where 0% means no effect; nearly all actives have a fitted effect of over 50% in size
Gal4-VP16 FLuc – inhibits Gal4-VP16 luciferase reporter, ROR gamma counter-screen; 3.5% of 310,000 active; Potency, µM (series often up to 53.6 µM), inactives show at the highest dose activity, negative = inhibition, hits mostly inhibitors; Drosophila S2 Gal4-VP16 UAS-luciferase, luminescence, 20 h; AID 2546;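 further: Gal4-VP16 expression switched on by copper sulfate through the metallothionein promoter; potency means the concentration at half of the fitted maximal effect; on the % scale 0 is the no-effect control and ±100 the full control effect; nearly all actives have a fitted effect of over 50% in size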
Active calls of the source: *; [ ] = dose if it differs, or a comment. Unless noted, the call rests on the fitted dose curve; in most records, active means well fitted curve in the direction sought with a large enough effect; inconclusive means small, poorly fitted or top-dose-only effect, or another doubt; inactive means no such curve, though single readings can be large; an effect the other way counts as inactive or inconclusive.

`CC(=O)N1CCN(CCS(=O)(=O)c2cc(Cl)ccc2Cl)CC1` gave SW480 rereplic inconclusive, Giardia kill 18.8, Chronic BCR inh inconclusive and MCF10A rerep 14.6µM*.
Screening Cn1cc(/C=C(\C#N)C(=O)Nc2cccc([N+](=O)[O-])c2)c2ccccc21 returned RORgamma inh -8.0%, SW480 rereplic inconclusive, Giardia kill -5.0, Chronic BCR inh 14.5%, MCF10A rerep 9.2µM* and Gal4-VP16 FLuc 9.8%.
For Cc1ccc(NC2=CC(=O)CC(c3ccccc3)C2)cc1 (centres undefined) the results were RORgamma inh 44.8%, SW480 rereplic 20.6µM*, Giardia kill -0.5, Chronic BCR inh inconclusive, MCF10A rerep 8.2µM* and Gal4-VP16 FLuc -0.4%.
Screening Cn1cc(/C=C/C(=O)c2ccccc2)c2ccccc21 returned RORgamma inh inconclusive, SW480 rereplic inconclusive, Giardia kill -2.2, Chronic BCR inh inconclusive, MCF10A rerep inconclusive and Gal4-VP16 FLuc -5.0%.
Screening O=C(Nc1nccs1)c1cccc2ccccc12 returned RORgamma inh inconclusive, SW480 rereplic -24.5%, Giardia kill -27.0, Chronic BCR inh inconclusive, MCF10A rerep inconclusive and Gal4-VP16 FLuc -24.9%.
O=C1Nc2ccc(Br)cc2C12NNc1ccccc1O2 (centres undefined) was read as RORgamma inh 11.2µM*, SW480 rereplic 2.6%, Giardia kill -17.4, Chronic BCR inh 9.0%, MCF10A rerep 23.1µM* and Gal4-VP16 FLuc inconclusive.
For CCCn1nnnc1NCc1ccc(N(CC)CC)cc1 the results were SW480 rereplic -1.1%, Giardia kill -1.8, Chronic BCR inh 0.5% and MCF10A rerep -1.3%.
For COC(=O)c1ccc(COC(=O)c2ccc(N(C)C)cc2)cc1 the results were RORgamma inh -7.1%, SW480 rereplic inconclusive, Giardia kill -10.3, Chronic BCR inh -1.0%, MCF10A rerep 8.2µM* and Gal4-VP16 FLuc inconclusive.
CC(=C/c1ccccc1)/C=N/n1c(-c2ccco2)n[nH]c1=S was read as RORgamma inh 17.3%, SW480 rereplic -24.8%, Giardia kill -4.2, Chronic BCR inh inconclusive, MCF10A rerep 12.4% and Gal4-VP16 FLuc -1.0%.
For N#Cc1ccc(-c2ccc3c(c2)OCO3)nc1SCC(=O)OCc1ccccc1 the results were RORgamma inh -1.7%, SW480 rereplic -2.0%, Giardia kill 5.6, Chronic BCR inh inconclusive, MCF10A rerep 22.6% and Gal4-VP16 FLuc -0.8%.
For FC(F)(F)c1cccc(NC(=S)NNC(=S)NCc2ccccc2)c1 the results were RORgamma inh inconclusive, SW480 rereplic -12.4%, Giardia kill -5.9, Chronic BCR inh 8.5%, MCF10A rerep inconclusive and Gal4-VP16 FLuc inconclusive.
For COc1cc(C(=O)N2CCN(Cc3ccc4c(c3)OCO4)CC2)cc(OC)c1OC the results were RORgamma inh -16.3%, SW480 rereplic -4.8%, Giardia kill 8.3, Chronic BCR inh -0.1%, MCF10A rerep 6.4% and Gal4-VP16 FLuc -3.1%.
Screening Cc1sc2ncn(CC(=O)NCCCC(=O)N3CCCCC3)c(=O)c2c1C returned RORgamma inh 19.2%, SW480 rereplic 5.7%, Giardia kill -15.9, Chronic BCR inh -4.6%, MCF10A rerep -18.5% and Gal4-VP16 FLuc 2.8%.
`Cc1cccc(N2CN(Cc3ccco3)CNC2=S)c1` gave RORgamma inh 11.2µM*, SW480 rereplic -7.6%, Giardia kill 2.1, Chronic BCR inh 4.5%, MCF10A rerep -12.5% and Gal4-VP16 FLuc inconclusive.
Screening COC(=O)c1cc(NS(=O)(=O)c2cc(Br)cc3c2N(C(C)=O)CC3)cc(C(=O)OC)c1 returned Chronic BCR inh -9.3%.
For O=C(O)c1ccc2nc(-c3ccccc3)sc2c1 the results were RORgamma inh inconclusive, SW480 rereplic -4.3%, Giardia kill -4.9, Chronic BCR inh inconclusive, MCF10A rerep 0.6% and Gal4-VP16 FLuc 2.51µM*.
For Cc1cc2nc(-c3ccc[nH]c3=O)[nH]c2cc1C the results were RORgamma inh 7.94µM*, SW480 rereplic 16.7%, Giardia kill -93.7*, Chronic BCR inh inconclusive, MCF10A rerep 15.8% and Gal4-VP16 FLuc 6.31µM*.
`O=C(Nc1cccc(Cl)c1)c1cc(S(=O)(=O)NCCc2ccc(Cl)cc2)ccc1F` gave RORgamma inh inconclusive, SW480 rereplic -24.9%, Giardia kill 2.2, Chronic BCR inh inconclusive, MCF10A rerep 24.8% and Gal4-VP16 FLuc 10µM*.
For COc1ccc(NC(=O)N2CCC3(CC2)CCN(C(=O)c2cccn2C)CC3)cc1 the results were RORgamma inh 2.4% and Gal4-VP16 FLuc 0.2%.
Screening O=C(NC(=S)Nc1ccc2[nH]c(=O)[nH]c2c1)c1cccc(F)c1 returned RORgamma inh 22.8%, SW480 rereplic 0.8%, Giardia kill -1.7, Chronic BCR inh 1.2%, MCF10A rerep -3.1% and Gal4-VP16 FLuc -12.3%.
For N#Cc1c(NC2CCCCC2)nc(-c2ccco2)c2c1CCCC2 the results were RORgamma inh -19.6%, SW480 rereplic 13µM*, Giardia kill inconclusive, Chronic BCR inh 2.8%, MCF10A rerep 16.4µM* and Gal4-VP16 FLuc 10.3%.
Screening Cc1cc(Cl)ccc1NC(=S)N1CCN(Cc2ccccc2)CC1 returned RORgamma inh 11.2µM*, SW480 rereplic -41.9%, Giardia kill -14.3, Chronic BCR inh inconclusive, MCF10A rerep 11.8% and Gal4-VP16 FLuc 12.6µM*.
For O=C(COc1cccc(Br)c1)NN=C1c2ccccc2-c2ccccc21 the results were RORgamma inh 20µM*, SW480 rereplic -3.2%, Giardia kill -12.8, Chronic BCR inh -0.6%, MCF10A rerep inconclusive and Gal4-VP16 FLuc inconclusive.
For CCc1nnc(N/N=C\c2ccc(OC(C)=O)c(OC)c2)n1N the results were RORgamma inh inconclusive, SW480 rereplic inconclusive, Giardia kill -8.0, Chronic BCR inh -4.8%, MCF10A rerep 23.1µM* and Gal4-VP16 FLuc inconclusive.
Cn1c(SCC(=O)N/N=C/c2cccs2)nc2ccccc21 was read as RORgamma inh 2.1%, SW480 rereplic 0.1%, Giardia kill 5.9, Chronic BCR inh inconclusive, MCF10A rerep -2.4% and Gal4-VP16 FLuc 3.4%[0.365 µM].
For NS(=O)(=O)c1ccc(CCNC(=O)c2ccc[nH]c2=S)cc1 the results were RORgamma inh inconclusive, SW480 rereplic -5.8%, Giardia kill -3.2, Chronic BCR inh inconclusive, MCF10A rerep -15.3% and Gal4-VP16 FLuc 11.2µM*.
For CC(=O)Nc1ccc(C(=O)Nc2ccc(S(=O)(=O)N3CCCCC3)cc2)cc1 the results were RORgamma inh 9.3%, SW480 rereplic 127.3%, Giardia kill -18.8, Chronic BCR inh -12.0%, MCF10A rerep -1.2% and Gal4-VP16 FLuc -1.0%.
